# Assay outcomes (PubChem BioAssay)
# HT1080-NT tox = qHTS for induction of synthetic lethality in tumor cells producing 2HG: qHTS for the HT-1080-NT fibrosarcoma cell line. HT-1080-NT fibrosarcoma viability, CellTiter-Glo ATP luminescence, 48 h. Potency, µM (titrated, usually from 46.1 µM), hits mostly cytotoxic. actives 1.6% (n = 360,000). AID 686970, 2013;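 further: NT is the 2HG producing partner of a matched IDH1 knockdown line; nearly all actives have a fitted effect of over 55% in size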
#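 HT-1080-NT fibrosarcoma cells (2HG-overproducing), 750 cells/well in RPMI with 5% FBS, dosed after 2 h and incubated 48 h at 37C. CellTiter-Glo luminescence normalized to DMSO and no-cell wells; concentration-response curves fitted and classed.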
# DT40 TDP1 no CPT = qHTS for Inhibitors of human tyrosyl-DNA phosphodiesterase 1 (TDP1): qHTS in cells in absence of CPT; DT40 Tdp1-/- hTDP1 cells, no CPT, ATP luminescence, 48 h; Potency, µM (top dose mostly 46.2 µM), most hits filed as inhibitors; actives 15% (n = 420,000); AID 686978, 2013; further: nearly all actives have a fitted effect of over 55% in size
#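 A cellular qHTS used chicken DT40 cells lacking endogenous Tdp1 but carrying stably transfected human TDP1. Compounds were applied without camptothecin, and cell growth kinetics were judged by ATP-dependent luminescence after ≥48 hr.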
# HT1080 IDH1KD tx = qHTS for induction of synthetic lethality in tumor cells producing 2HG: qHTS for the HT-1080-IDH1KD cell line | HT-1080 IDH1 knockdown viability, ATP luminescence, 48 h | actives 2% (n = 360,000) | Potency, µM (top dose mostly 46.1 µM), hits mostly cytotoxic
#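 HT-1080-IDH1KD cells (IDH1 knocked down), 750/well in RPMI with 5% FBS, treated with compound 48 h at 37 degrees C. Viability by CellTiter-Glo luminescence, normalised to DMSO and no-cell wells; concentration-response curves classed.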
# DT40 TDP1 CPT = qHTS for Inhibitors of human tyrosyl-DNA phosphodiesterase 1 (TDP1): qHTS in cells in presence of CPT | actives 12% (n = 420,000) | AID 686979, 2013 | Potency, µM (titrated, usually from 46.2 µM), most hits filed as inhibitors | chicken DT40 Tdp1-/-;hTDP1 cells + 20 nM CPT, ATP luminescence, 48 h; further: nearly all actives have a fitted effect of over 55% in size
#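 Cell growth measured by CellTiter-Glo luminescence after a minimum 48 h, 37 C compound exposure with 20 nM CPT in Tdp1-knockout DT40 cells stably expressing hTDP1, seeded 400/well; qHTS titration format.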
# IL1B secr inh = qHTS for Inhibitors of Inflammasome Signaling: IL-1-beta AlphaLISA Primary Screen; activity change, % at 57.5 µM; THP-1 LPS/ATP IL-1B secretion, AlphaLISA, 16 h; hits give low values; actives 4.7% (n = 360,000); in the data active means activity change below about -50%; inconclusive means mostly about -30% to -49%
#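 Secreted IL-1B measured by AlphaLISA bead assay after 16 h compound exposure of THP-1 cells; compounds (final up to 57.5 uM) added 1 h before LPS (250 ng/mL) and ATP (1.25 mM) stimulation; lower signal means less secretion.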
# Numbers stand for hits; 0 = inactive; ? = inconclusive; - = no result shown; ! = a repeat was not active; [ ] = dose if it differs, or a comment. Shown are actives, neighbours in structure and some others; about 19% of the full set was active somewhere. Unless noted, the call rests on the fitted dose curve; in most records, active means well fitted curve in the direction sought with a large enough effect; inconclusive means small, poorly fitted or top-dose-only effect, or another doubt; inactive means no such curve, though single readings can be large; an effect the other way counts as inactive or inconclusive.
SMILES,HT1080-NT tox,DT40 TDP1 no CPT,HT1080 IDH1KD tx,DT40 TDP1 CPT,IL1B secr inh
COc1ccc2cc(C(C)C(=O)N3CCC(C)CC3)ccc2c1 (configuration not stated),15µM,?,?,16µM,?
NS(=O)(=O)c1ccc(CCNC(=O)c2cccc(S(=O)(=O)N3CCc4ccccc43)c2)cc1,0,?,0,?,0
COc1cc([C@@H]2c3cc4c(cc3C(O[C@@H]3O[C@@H]5COC(c6cccs6)O[C@H]5[C@H](O)[C@H]3O)C3COC(=O)[C@@H]32)OCO4)cc(OC)c1O (some centres not stated),-,0.013µM,-,0.012µM,-
CC(C)(C)OC(=O)C[C@@H]1C/C=C\C[C@H](CC(=O)N(CCO)Cc2ccccc2)C(=O)N[C@H](C(C)(C)C)COC1=O,0,?,0,?,0
O=C(NCC1CC1)c1cccc2c(-c3ccc(F)c(F)c3)coc12,0,?,0,?,0
Cn1c(NC(=O)c2cc(Cl)ccc2Cl)cc(=O)n(C)c1=O,0,0,0,0,0
Cc1ccc(Oc2nc(CN3CCOCC3)nc3sc4c(c23)CCC(C)C4)cc1 (configuration not stated),0,?,0,?,-57
CC(C(=O)c1ccc(Br)cc1)[n+]1cccc2ccccc21 (configuration not stated),0,9.2µM,0,10µM,0
Cc1sc2ncn(CC(=O)N(CC(=O)NC3CCCC3)Cc3cccs3)c(=O)c2c1C,0,?,0,?,0
CN(C)/C=C1/N=C(c2ccccc2)OC1=O,0,0,0[9.24 µM],0,?
N#Cc1ccc(S(=O)(=O)Nc2ccccc2N2CCOCC2)cc1,0,0,0,0,0
CCCCCCCCN1C(=O)[C@H](CC(=O)NCc2cccc3ccccc23)C[C@@]2(C(=O)OCC)CCCC=C12,?,16µM,?,?,0
Cc1ccc(OCC(=O)Nc2ccccc2N2CCCC2)c(C)c1,0,29.1µM,0,?,?
O=C1Nc2ccccc2C12Nc1ccccc1-c1nc3ccccc3n12 (configuration not stated),0,23.1µM,0,?,0
Cc1ccc(N=c2sc(C)c(C)n2C)cc1,0,0,0,0,0
CC(=O)c1cccc(NC(=O)c2ccc(-c3c(C)noc3C)c3ccoc23)c1,0,?,?,16µM,0
COc1ccc(NC(=S)N2CCN(Cc3ccco3)CC2)c(OC)c1,0,13µM,0,?,0
CCOc1ccccc1CNC(=O)c1nn(CC)cc1[N+](=O)[O-],0,0,0,0,0
O=C(Nc1ccc(Cl)cc1Cl)[C@@H]1CC=C[C@@H]2CCN(C3CCCCC3)C(=O)[C@@H]21,-,18µM,-,16µM,-
Cc1cc(NC2CCCC2)n2nc(C)c(-c3ccccc3)c2n1,0,?,0,?,-74.1
Nc1c(Cl)cc(Cl)cc1C(=O)OCC(=O)N1CCOCC1,0,0,0,0,0
Cc1cc(C(=O)NNc2ccc(F)cc2F)no1,3.7µM,0,5.2µM,0,0
CN(c1ccccc1)S(=O)(=O)c1cccc(NC(=O)Cn2cnc3ccccc3c2=O)c1,0,16µM,0[9.24 µM],21µM,0
CC(C)(OC(=O)c1ccc(F)cc1)c1cc2ccccc2c(=O)o1,0,0,0,0,0
CC(C)CN(C(=O)COC(=O)C(C)N1C(=O)c2ccccc2C1=O)c1c(N)n(Cc2ccccc2)c(=O)[nH]c1=O (configuration not stated),0,0,0,0,0
SMILES,HT1080-NT tox,DT40 TDP1 no CPT,HT1080 IDH1KD tx,DT40 TDP1 CPT,IL1B secr inh
CC(=O)Nc1ccc([N+](=O)[O-])cn1,0,0,0,0,0
Cc1c(Br)c([N+](=O)[O-])nn1CC(=O)NCc1cccnc1,0,0,0,0,0
O=C(c1ccco1)N1CCN(C(c2cccs2)c2sc3ncnn3c2O)CC1 (configuration not stated),0,0,0,0,0
COCc1[nH]nc2c1C(c1ccc(F)cc1F)C(C#N)=C(N)O2 (configuration not stated),0,0,0,0,?
Cc1ccc(C(=O)Nc2ccc(N3CCN(C(=O)c4ccco4)CC3)cc2)c(Cl)c1,0,13µM,0,?,?
Cc1ccccc1NC(=O)Cc1nc(COC(=O)c2ncc(Cl)c(Cl)c2Cl)cs1,0,?,0,?,-88
COc1ccccc1CNC(=O)CSc1ccc(-c2ccncc2)nn1,0,0,0,?,0
Cc1c(CCOC(=O)c2ccc(Cl)cc2Cl)sc[n+]1CC(=O)c1ccc(Br)cc1,0,18µM,0,?,?
CCN(Cc1ccccc1)C(=O)c1ccc(CNS(=O)(=O)c2ccc(C)cc2)cc1,0,?,0,?,0
O=S(=O)(NC1CCCCCC1)c1cccc(Cl)c1,0,?,0,?,?
CCc1nc2ccc(C(=O)N(C)Cc3ccco3)cn2c1N(CC)Cc1cccc(Br)c1,?,13µM,0,11.6µM,0
CCNS(=O)(=O)c1ccc(CCC(=O)N2CCc3ccccc3C2)cc1,0,0,0,0,0
CC1(C(=O)NS(=O)(=O)c2ccc(F)cc2F)CCN1C(=O)c1ccccc1 (configuration not stated),0,0,?,0,0
Cc1cc([N+](=O)[O-])ccc1NC(=O)Nc1ccccc1F,0,?,0,?,-99.4
O=C(N/N=C/c1ccc(Cl)cc1Cl)c1n[nH]c2c1CCCC2,8.2µM,2.91µM,6.51µM,2.91µM,0
CCOC(=O)N1CCC(NCc2c(C(=O)N(C)Cc3ccccc3)nc3ccccn23)CC1,0,0,0,0,0
COc1ccc(CCNC(=O)c2ccc(Cl)c(S(=O)(=O)N(C)c3ccccc3)c2)cc1,0,16µM,0,21µM,?
C=CCOC(=O)c1sc(NC(=O)c2ccc(OC)cc2)nc1C,?,0,1.8µM,0,0
c1ccc(-c2cn3nc(-c4ccccc4)sc3n2)cc1,0,0,0,0,0
CN(C)CCCN(C(=O)c1ccc(S(=O)(=O)N(C)C2CCCCC2)cc1)c1nc2ccc(Br)cc2s1,?,?,?,?,-83
CCn1cnc2cc(NCc3nc4ccccc4n3C)ccc21,0,?,0,0,0
CCOC(=O)C1=C(C)NC(SCC(=O)OC)=C(C#N)C1c1ccc(C(=O)OC)cc1 (configuration not stated),0,23.1µM!,0,?,0
COC(=O)CCN1CCC(c2cc(-c3cccc(C(F)(F)F)c3)n[nH]2)CC1,0,0,0,0,0
O=C(CSc1ccccn1)NC1CCCc2c1cnn2-c1ccccc1F (configuration not stated),0,16µM,0,0,0
